According to PubChem BioAssay (NCATS):
Records with an inconclusive call do not appear. Active and inactive are the calls of the source. The call rests on the fitted dose curve; in most records, active means well fitted inhibition curve with a large enough effect; inconclusive means small, poorly fitted or top-dose-only effect; inactive means flat fitted curve, though single readings scatter.

Molecular target: Calcium and integrin-binding protein 1 (Homo sapiens) (UniProt Q99828)
Assay: Primary qHTS for Identification of Calcium Integrin Binding Protein 1 (CIB1) Competitor (AID 1508620); further: top concentration of the series differs between compounds
Settings: CIB1-GST / FITC-alphaIIb peptide fluorescence polarization; series mostly up to 114 µM; activity change, negative = inhibition: at the top concentration
Summary of the method: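 Fluorescence polarization competition: GST-tagged CIB1 (1 uM final) preincubated with compound 15 min at room temperature, then FITC-labelled alphaIIb peptide (100 nM final) added. After 15 min at room temperature, polarization read at Ex 480/Em 540.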
On the % scale 0 is the no-effect control and ±100 the full control effect.

Chain of Calcium and integrin-binding protein 1 (Homo sapiens) (Q99828 whole entry, looked up): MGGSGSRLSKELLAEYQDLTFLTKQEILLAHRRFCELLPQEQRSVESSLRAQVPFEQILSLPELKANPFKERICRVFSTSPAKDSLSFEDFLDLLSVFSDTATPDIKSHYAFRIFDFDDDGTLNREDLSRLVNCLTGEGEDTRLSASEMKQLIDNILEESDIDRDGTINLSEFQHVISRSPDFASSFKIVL

| SMILES | activity change, negative = inhibition |
| --- | --- |
| CC(=O)OCC(=O)[C@@]12O[C@@H]1C[C@H]1[C@@H]3CC=C4C[C@@H](O)CC[C@]4(C)[C@H]3CC[C@@]12C | 0.604% (inactive) |
| C=C(C(=O)OC)[C@@H]1CC=C2C=CC(=O)[C@H](C)[C@@]2(C)C1 | -0.898% (inactive) |
| Cn1ncc(Cl)c1-c1cc(C(=O)N[C@H](CN)Cc2ccc(F)c(F)c2)sc1Cl | -18.7% (inactive) |
| C=C1CCC2C(C)(C)CCCC2(C)C1CC/C(C)=C\CO (stereo unspecified) | 0.875% (inactive) |
| COc1cc(C#N)ccc1S(=O)(=O)Nc1ccc2c(c1)cc(C)c(=O)n2C | 3.84% (inactive) |
| COc1ccc(-c2c(C)nn3c(NCCN4CCOCC4)cc(C)nc23)cc1OC | 3.64% (inactive) |
| C=C1C(=O)O[C@H]2/C=C(/C)[C@@H](OC(C)=O)C/C=C(\C)C[C@@H](OC(=O)/C(=C/C)COC(=O)/C(=C/C)CO)[C@@H]12 | -4.52% [at 57.7 µM] (inactive) |
| Cn1ncc(Cl)c1-c1cc(C(=O)N[C@H](CN)Cc2ccc(F)c(F)c2)oc1Cl | -5.92% (inactive) |
| COc1ccc([C@H]2OC[C@H]3O[C@@H](O[C@H]4[C@@H]2NC[C@@H]4O)[C@H](O)[C@H]3O)cc1 | -2.38% [at 57.7 µM] (inactive) |
| CCC(C)C(=O)Oc1cc(C)ccc1C1(COC(=O)C(C)C)CO1 (stereo unspecified) | 1.16% [at 57.7 µM] (inactive) |
| C=CC(C)(O)CC/C=C(\C)C(=O)OC1C(O)C(CO)OC(OC(=O)C23CCC(C)(C)CC2C2=CCC4C5(C)CCC(OC6OC(COC7OCC(OC(C)=O)C(O)C7OC7OC(COC(C)=O)C(O)C(O)C7OC(C)=O)C(O)C(O)C6OC6OCC(O)C(O)C6O)C(C)(C)C5CCC4(C)C2(C)C(O)C3O)C1OC1OCC(OC2OCC(O)C(OC3OCC(O)C(O)C3O)C2O)C(O)C1O (stereo unspecified) | 5.75% [at 12.4 µM] (inactive) |
